Experimental data reported in PubChem BioAssay (Tox21).
Several values for one entry are separate records, joined by “and”; a condition that tells them apart may be missing. Identical values can stand only once. Records with an inconclusive call do not appear. Activity calls are given as the source filed them. Unless noted, the call rests on the fitted dose curve; in most records, active means well fitted curve in the direction sought with a large enough effect in the repeat runs; inconclusive means weak or mixed curves; inactive means no such curve, though single readings can be large; an effect the other way counts as inactive or inconclusive.

Key:
[1] = qHTS assay for small molecule agonists of the p53 signaling pathway (AID 651631; calls by dose curve; further: nearly all actives have a fitted effect of over 15% in size; further: potency means the concentration at half of the fitted maximal effect)
Outline: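 We treat p53RE-bla HCT-116 cells with compounds for 16 h at 37 °C, add LiveBLAzer B/G FRET substrate for 2 h at room temperature, and measure fluorescence intensity.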

[2] = biological target: Nuclear receptor subfamily 1 group I member 3 (Homo sapiens) (UniProt Q14994); assay: qHTS assay to identify small molecule antagonists of the constitutive androstane receptor (CAR) signaling pathway (AID 1224838);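 further: HepG2 cells stably expressing hCAR with CYP2B6 luciferase reporter stimulated by CITCO; nearly all actives have a fitted effect of over 40% in size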; further: potency means the concentration at half of the fitted maximal effect
Outline: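 Quantitative HTS in double-stable HepG2-CYP2B6-hCAR cells. After 4 h plating, cells get compound (15 concentrations) and CITCO at 50 nM final, incubate 24 h at 37 C, then ONE-Glo luminescence is read.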

[3] = qHTS assay to identify small molecule agonists of the estrogen related receptor signaling pathway with the pleiotropic PPARgamma coactivator (PGC) from Tox21 10K library (AID 1224842); further: nearly all actives have a fitted effect of over 15% in size
Outline: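 PGC/ERR reporter cells (NTP line) were seeded 2,000 per well, rested 6 h at 37 C/5% CO2, then pin-dosed with compounds in DMSO for 18 h at 37 C; luciferase read by One-Glo luminescence after 30 min at room temperature.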

[4] = A CellTox Green Cytotoxicity Assay to monitor cytotoxicity in HEK293 cells - 0 hour (AID 1224869); further: nearly all actives have a fitted effect of over 50% in size
Outline: (§1)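 Each value comes from one timepoint of a single continuous run in which HEK293 cells with CellTox Green were exposed to compound for up to 40 h at 37 C, dye fluorescence rising with cell death.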

[5] = qHTS RealTime-Glo MT Cell Viability Assay in HepG2 cells - 40 hour (AID 1224870); further: nearly all actives have a fitted effect of over 50% in size; further: potency means the concentration at half of the fitted maximal effect
Outline: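 HepG2 cells mixed with RealTime-Glo MT reagents (NanoLuc plus cell-permeant prosubstrate) were seeded at 600 cells/well, incubated 5 h at 37 C/5% CO2, then pinned with compounds in DMSO; nonlytic luminescence tracked viability during 40 h treatment.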

[6] = A CellTox Green Cytotoxicity Assay to monitor cytotoxicity in HEK293 cells - 40 hour (AID 1224871); further: nearly all actives have a fitted effect of over 45% in size; further: potency means the concentration at half of the fitted maximal effect
Outline: as §1

[7] = A CellTox Green Cytotoxicity Assay to monitor cytotoxicity in HepG2 cells - 16 hour (AID 1224876); further: nearly all actives have a fitted effect of over 45% in size; further: potency means the concentration at half of the fitted maximal effect
Outline: (§2)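 Continuous culture of HepG2 cells with a membrane-impermeant DNA dye; rising fluorescence marks dead cells. Compound exposure lasted up to 40 h at 37 C, with reads every 8 h from 0 h.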

[8] = qHTS RealTime-Glo MT Cell Viability Assay in HepG2 cells - 32 hour (AID 1224877); further: nearly all actives have a fitted effect of over 55% in size; further: potency means the concentration at half of the fitted maximal effect
Outline: (§3)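 qHTS, HepG2, 600 cells/well, RealTime-Glo (NanoLuc + prosubstrate) added with cells; 5 h preincubation; DMSO compound addition; 37 C; luminescence at 0/8/16/24/32/40 h.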

[9] = qHTS RealTime-Glo MT Cell Viability Assay in HEK293 cells - 0 hour (AID 1224880); further: top concentration of the series differs between compounds; nearly all actives have a fitted effect of over 45% in size
Outline: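 qHTS format; HEK293 cells with NanoLuc/prosubstrate reagent, 37 C/5% CO2 for 5 h pre-dosing; compounds 23 nL in DMSO; luminescence at each time point reflects viable cells.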

[10] = A CellTox Green Cytotoxicity Assay to monitor cytotoxicity in HEK293 cells - 16 hour (AID 1224888); further: nearly all actives have a fitted effect of over 35% in size; further: potency means the concentration at half of the fitted maximal effect
Outline: as §1

[11] = qHTS RealTime-Glo MT Cell Viability Assay in HepG2 cells - 0 hour (AID 1224889); further: nearly all actives have a fitted effect of over 50% in size
Outline: as §3

[12] = A CellTox Green Cytotoxicity Assay to monitor cytotoxicity in HepG2 cells - 8 hour (AID 1224890); further: nearly all actives have a fitted effect of over 45% in size
Outline: as §2

[13] = qHTS assay to identify small molecule antagonists of the estrogen receptor alpha (ER-alpha) signaling pathway using the BG1 cell line in the presence of 0.1 nM 17-beta-estradiol - cell viability counter screen (AID 1259241); further: nearly all actives have a fitted effect of over 40% in size
Outline: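 Estradiol-stimulated (0.1 nM) VM7Luc4E2 cells exposed to compounds 22 hr; viability measured by fluorescence of cleaved CellTiter-Fluor substrate after 30 min.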

[14] = qHTS assay to identify small molecule antagonists of the sonic hedgehog signaling (Shh) pathway (AID 1259369; calls by dose curve)
Outline: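 Screening used 3T3Gli1-Luc cells at 2,000 per well, compounds delivered in DMSO, and conditioned medium as agonist stimulus; plates incubated 24hr at 37 C and 5% CO2 before a 30min luciferase step.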

[15] = qHTS assay to identify small molecule agonists or antagonists of the thyroid stimulating hormone receptor (TSHR) signaling pathway - wild type cell line counter screen (AID 1259384; calls by dose curve)
Outline: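 Wild-type HEK293 cells were plated 18 h at 37 C/5% CO2, pin-dosed with compound plus Ro20-1724 medium, held 30 min at room temperature, then given cAMP-d2 and anti-cAMP-cryptate; fluorescence was read after 1 h. Fifteen concentrations, triplicate.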

[16] = qHTS assay to identify small molecule agonists of the TGF-beta/Smad signaling pathway (AID 1346859; active means well fitted activation curve with a large enough effect in the signal ratio in the repeat runs, not every such curve was filed as active; the % refers to the signal ratio; further: series mostly up to about 77 µM)
Outline: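 Each well held 4,000 SBE-bla HEK 293T cells incubated overnight before compound addition; 5 hr later the cleavable FRET substrate went on for 2 hr at room temperature, and fluorescence was read at two emissions.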

[17] = biological target: Cytochrome P450 1A2 (Homo sapiens) (UniProt P05177); assay: Cytochrome P450 Family 1 Subfamily A Member 2 (CYP1A2) small molecule antagonists: luciferase reporter qHTS assay (AID 1671199); further: nearly all actives have a fitted effect of over 50% in size; further: potency means the concentration at half of the fitted maximal effect
Outline: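 Signal from luciferin formed by CYP1A2 from a proluciferin substrate is read as luminescence, expressed in relative luminescence units. Compounds sit with enzyme 10 min, NADPH-driven reaction runs 1 h, all at room temperature.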

[18] = biological target: Voltage-gated inwardly rectifying potassium channel KCNH2 (Homo sapiens) (UniProt Q12809); assay: Human Ether-a-go-go-Related Gene (hERG) channel small molecule antagonists: fluorescence cell-based qHTS assay (AID 1671200); further: nearly all actives have a fitted effect of over 50% in size; further: potency means the concentration at half of the fitted maximal effect
Outline: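 Kinetic two-minute fluorescence traces, sampled at 1 s, were collected following thallium stimulus of U2OS cells (1000 per well) that had been cultured overnight at 37 C and loaded with FluxOR II.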

[19] = qHTS assay to identify small molecule HDAC inhibitors - cell viability counter screen (AID 1259365)
Outline: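 After overnight seeding at 1,500 cells per well, wild-type HCT-116 cultures took up compounds in DMSO for 2hr at 37 C. Viable cell content came from luminescence with CellTiter-Glo.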

[20] = qHTS assay to identify small molecule antagonists of the androgen receptor (AR) signaling pathway using the MDA cell line in the presence of 0.5 nM R1881 - cell viability counter screen (AID 1259242); further: nearly all actives have a fitted effect of over 45% in size
Outline: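 Fluorescence from CellTiter-Fluor, which reports protease activity of live cells, was read 30 min after reagent addition to MDA-kb2 cells that had been incubated 16 hr with compound and 0.5 nM R1881.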

Measured: Potency

Chain of Voltage-gated inwardly rectifying potassium channel KCNH2 (Homo sapiens) (Q12809 whole entry, looked up): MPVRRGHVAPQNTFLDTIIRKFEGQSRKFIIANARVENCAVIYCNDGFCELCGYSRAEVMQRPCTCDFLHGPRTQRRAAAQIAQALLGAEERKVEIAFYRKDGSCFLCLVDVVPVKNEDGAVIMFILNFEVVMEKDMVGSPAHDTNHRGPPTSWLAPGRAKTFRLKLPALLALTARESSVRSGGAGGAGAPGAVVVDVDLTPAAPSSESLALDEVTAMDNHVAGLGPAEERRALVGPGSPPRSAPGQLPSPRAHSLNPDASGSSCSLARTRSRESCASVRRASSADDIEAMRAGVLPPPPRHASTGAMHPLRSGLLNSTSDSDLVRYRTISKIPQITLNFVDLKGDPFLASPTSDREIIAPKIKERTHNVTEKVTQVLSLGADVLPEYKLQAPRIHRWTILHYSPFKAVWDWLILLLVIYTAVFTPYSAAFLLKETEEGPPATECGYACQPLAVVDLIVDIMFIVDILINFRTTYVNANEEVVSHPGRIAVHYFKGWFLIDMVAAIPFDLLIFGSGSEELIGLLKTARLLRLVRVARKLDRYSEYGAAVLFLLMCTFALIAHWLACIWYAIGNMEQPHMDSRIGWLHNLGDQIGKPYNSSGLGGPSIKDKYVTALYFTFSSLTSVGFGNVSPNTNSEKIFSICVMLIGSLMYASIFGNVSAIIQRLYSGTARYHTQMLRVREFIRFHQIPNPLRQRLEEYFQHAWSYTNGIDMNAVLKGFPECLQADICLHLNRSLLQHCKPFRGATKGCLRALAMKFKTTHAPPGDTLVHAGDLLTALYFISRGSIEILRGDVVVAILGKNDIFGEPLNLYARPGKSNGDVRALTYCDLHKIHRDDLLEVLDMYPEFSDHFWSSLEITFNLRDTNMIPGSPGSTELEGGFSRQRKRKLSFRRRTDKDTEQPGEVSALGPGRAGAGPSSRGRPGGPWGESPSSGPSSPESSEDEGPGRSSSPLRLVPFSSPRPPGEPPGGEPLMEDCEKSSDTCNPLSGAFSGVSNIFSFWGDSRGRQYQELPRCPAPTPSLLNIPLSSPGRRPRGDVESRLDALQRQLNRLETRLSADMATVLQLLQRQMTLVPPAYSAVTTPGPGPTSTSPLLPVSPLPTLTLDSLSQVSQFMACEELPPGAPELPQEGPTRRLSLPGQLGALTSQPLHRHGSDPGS
Chain of Nuclear receptor subfamily 1 group I member 3 (Homo sapiens) (Q14994 whole entry, looked up): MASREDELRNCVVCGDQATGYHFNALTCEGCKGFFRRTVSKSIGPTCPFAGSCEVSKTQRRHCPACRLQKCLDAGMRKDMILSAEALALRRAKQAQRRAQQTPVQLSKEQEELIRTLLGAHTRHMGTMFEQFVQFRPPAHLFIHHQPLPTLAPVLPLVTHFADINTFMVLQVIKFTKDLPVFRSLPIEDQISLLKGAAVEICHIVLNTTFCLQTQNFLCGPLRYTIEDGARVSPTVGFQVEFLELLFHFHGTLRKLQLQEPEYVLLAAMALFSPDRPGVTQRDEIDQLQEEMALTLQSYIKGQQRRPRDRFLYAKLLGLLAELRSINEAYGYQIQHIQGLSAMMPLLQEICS
Chain of Cytochrome P450 1A2 (Homo sapiens) (P05177 whole entry, looked up): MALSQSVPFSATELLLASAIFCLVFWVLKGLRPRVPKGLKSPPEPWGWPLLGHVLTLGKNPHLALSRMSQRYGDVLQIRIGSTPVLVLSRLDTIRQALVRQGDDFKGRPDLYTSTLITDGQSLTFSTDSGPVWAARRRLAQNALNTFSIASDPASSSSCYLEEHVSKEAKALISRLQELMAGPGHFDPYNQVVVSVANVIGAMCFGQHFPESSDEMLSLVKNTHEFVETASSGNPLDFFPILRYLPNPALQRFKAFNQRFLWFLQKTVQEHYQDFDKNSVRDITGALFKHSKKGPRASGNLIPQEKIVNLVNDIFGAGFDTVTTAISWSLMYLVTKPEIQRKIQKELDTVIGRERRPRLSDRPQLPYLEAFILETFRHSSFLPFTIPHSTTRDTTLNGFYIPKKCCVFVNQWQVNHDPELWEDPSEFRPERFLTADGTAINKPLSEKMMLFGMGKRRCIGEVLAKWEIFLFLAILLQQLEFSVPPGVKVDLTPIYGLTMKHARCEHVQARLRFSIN

Cc1ccc(N(SC(F)(Cl)Cl)S(=O)(=O)N(C)C)cc1
inactive: [3] | [4] | [9] | [11] | [12] | [13] | [15] | [16]
active: [1] 6.11 µM | [2] 27.3 µM | [5] 9.77 µM | [6] 4.9 µM | [7] 17.4 µM | [8] 9.77 µM | [10] 24.5 µM | [14] 2.73 µM | [17] 22.4 µM | [18] 21.9 µM

CC1COC(Cn2cncn2)(c2ccc(Oc3ccc(Cl)cc3)cc2Cl)O1 (stereo not given)
inactive: [3] | [4] | [7] | [9] | [10] | [12] | [13] | [19] | [15] | [16]
active: [6] 49 µM | [14] 3.44 µM | [17] 25.2 µM | [18] 21.9 µM

COc1cc(OC)c(OC)cc1C=O
inactive: [2] | [3] | [4] | [5] | [6] | [7] | [8] | [9] | [10] | [11] | [20] | [19] | [15] | [16] | [18]
active: [14] 13.3 µM | [17] 11 µM

Cc1nnc2n1-c1sc(CCc3ccc(CC(C)C)cc3)cc1C(c1ccccc1Cl)=NC2C (stereo not given)
active: [6] 23.9 µM | [14] 21.1 µM | [18] 15.1 µM
inactive: [2] | [3] | [4] | [7] | [10] | [11] | [12] | [13] | [19] | [15] | [17]

Brc1cc(Br)cc(Br)c1
inactive: [2]

OC(Cc1ccccc1Cl)(Cn1[nH]cnc1=S)C1(Cl)CC1 (stereo not given)
inactive: [2] | [4] | [5] | [6] | [7] | [8] | [10] | [11] | [12] | [13] | [20] | [19] | [15] | [16] | [18]
active: [14] 38.6 µM

CCOC(=O)C(O)(c1ccc(Cl)cc1)c1ccc(Cl)cc1
active: [1] 27.6 µM | [6] 44.1 µM | [14] 7.77 µM and 19.3 µM | [17] 40.3 µM and 71 µM | [18] 22.1 µM and 21.9 µM
inactive: [2] | [4] | [5] | [7] | [8] | [9] | [10] | [11] | [12] | [13] | [20] | [19] | [16]

CNC(=O)Oc1cc(C)c(SC)c(C)c1
inactive: [2] | [5] | [7] | [8] | [9] | [11] | [12] | [13] | [20] | [19] | [15] | [16] | [18]
active: [10] 21.9 µM | [14] 8.63 µM | [17] 6.33 µM

CCCCC(CC)COC(=O)CCCCC(=O)OCC(CC)CCCC (stereo not given)
inactive: [1]
